# From PubChem
# The list is not random: actives were taken first. Their share in the collection is about 12%.
# hDAT+cocaine = changed human dopamine transporter uptake under cocaine IC80. Q01959. LLC-PK1 hDAT cells, [14C]-dopamine uptake with cocaine IC80; actives deviate in either direction. B-score at 10 µM. 1.3% of 110,000 active;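 active = Z score or B-score, a plate-position-corrected score, falls beyond the plate's 99.7% confidence bounds, in either direction; inactive = both scores lie inside the 99.7% bounds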;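 note: scored against the spread of the other compound wells on the same plate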
# PostGolgi ctrl = inhibits growth of the yeast control strain. efflux-deficient yeast background strain, growth absorbance A615, 16 h. inhibition, % at 10 µM. 5% of 98,000 active. AID 738
# PostGolgi yeast = growth inhibition of a yeast mutant, post-Golgi transport screen | inhibition, % at 10 µM | post-Golgi transport phenotypic cell assay | 0.9% of 98,000 active;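 note: yeast cells grown in 1536-well plates; yeast grown about 18 h at 30C before absorbance read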
# PLAP activator = activators of human placental alkaline phosphatase. P05187. purified PLAP enzyme, luminescent substrate read-out; active compounds read high. activation fold at 20 µM. 1.2% of 96,000 active; in the data active = activation fold above about 2
# D1 allo mod = allosteric modulators of human D1 dopamine receptor | P21728 | HEK293 D1, CRE-luciferase, dopamine EC30 potentiation; actives deviate in either direction | B-score at 10 µM | 5.9% of 58,000 active | AID 641;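 active = luminescence count or its row- and column-corrected plate score outside the 99.7% band of the plate's sample wells, on either side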
# Cav32 inh = inhibitors of human Cav3.2 T-type calcium channel; O95180; 4% of 100,000 active; Cav3.2-expressing cells, Fluo-4 calcium fluorescence FDSS; active compounds read low; B-score at 10 µM;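 active = single-dose well whose peak fluorescence ratio is a statistical outlier from its plate by either plate-standardised score or position-corrected B-score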
# Active calls of the source: *; · = not tested or not shown. Cut-off read from the data, not from the text of the source, unless noted: active = inhibition above about 30%; inactive = the rest.
SMILES,hDAT+cocaine,PostGolgi ctrl,PostGolgi yeast,PLAP activator,D1 allo mod,Cav32 inh
Oc1ccccc1C1=Nc2nc3ccccc3n2C(c2ccccc2)C1 (stereo not drawn),-0.64,18,-2,1.4,0.37,-7.8*
O=c1c(Cc2ccc(F)cc2)c(O)ccn1Cc1cccc(Cl)c1,-1.1,8,-2,1.1,·,-0.89
CCc1nc(N2CCCC(C)C2)c2oc3ccccc3c2n1 (stereo not drawn),0.45,47*,10,1.3,1.9,-3.3
Cc1cc(SCC#N)n2nc(C)c(-c3ccc(Cl)cc3)c2n1,0.14,-4,3,0.8,·,0.56
O=C(CCS(=O)(=O)c1cccs1)N1CCCC1,-0.72,-2,10,1.1,0.73,-0.46
O=C(Oc1cccc(Nc2ncnc3ccccc23)c1)c1ccccc1Cl,0.92,69*,-1,1.2,·,-5.4*
Cc1ccc(C(=O)CC2(O)C(=O)N(Cc3ccccc3)c3ccccc32)o1 (stereo not drawn),0.012,11,0,0.9,0.59,-1.4
CCOC(=O)Cc1c(C)nc2cc(C)nn2c1C,0.12,·,·,·,·,0.48
Cc1ccc(-c2[nH]nc(N)c2N=Nc2cccc(Cl)c2C)cc1,0.0029,45*,15,1.1,·,0.6
CCCOc1nc2c(c(=O)n(C)c(=O)n2C)n1Cc1cccc2ccccc12,1.4,37*,4,1.6,-0.95,-2.7
Cc1nn(Cc2ccc(Cl)cc2Cl)c(C)c1NC(=O)c1ccc(COc2cc(Cl)ccc2Cl)o1,0.95,13,-13,1.4,·,-5.2*
O=C(CCSc1ccccc1)NCCN1CCOCC1,-1.1,39*,-4,1,-0.087,0.086
O=C1c2ccccc2C(=O)N1CCc1nc(-c2ccncc2)no1,-0.3,-5,-2,0.9,·,-0.16
CCC(=O)OCc1c(C(F)(F)F)nn(C)c1Sc1ccc(Cl)cc1,-0.035,19,-7,0.9,·,-3
Cc1cc(C)cc(N(CC(=O)Nc2cccc(C)n2)S(=O)(=O)c2c(C)noc2C)c1,1.5,12,-1,·,-1.3,-2.6
O=C(Nc1ccc(Cl)cc1)OCc1cn(-c2ccc(Cl)cc2)nn1,-0.57,16,1,1,·,-4.5*
CC1(O)N(Cc2ccccc2)C(=O)OC12CCCCC2 (stereo not drawn),0.51,46*,-5,1,-0.45,-1.1
Nn1cnnc1SCC(=O)Nc1ccc(C2CCCCC2)cc1,1.3*,1,1,0.8,-4.3*,-1.9
CCOC(=O)c1c(C)n(C)c2cc(Br)c(C)cc12,-0.0042,11,-5,1.1,·,0.43
CCCNC(=O)COC(=O)CCC(=O)c1ccc(F)cc1,-0.18,-9,12,1.2,·,-0.19
Cc1noc(NS(=O)(=O)c2ccc(N/C=C\C(=O)c3ccc4c(c3)OCO4)cc2)c1C,0.17,38*,-7,1.1,·,-0.01
NS(=O)(=O)c1ccc(CCNC(=O)c2ccccc2F)cc1,0.1,5,16,1,-0.021,-0.17
Cc1cc(NC(=O)CCS(=O)(=O)c2nc(-c3ccccc3)cc(C(F)(F)F)n2)no1,0.48,·,·,1.2,1.4,1.3
Clc1ccc(-c2nnc(Sc3nc4ccccc4o3)c3ccccc23)cc1,0.054,57*,-8,·,·,-4
Cc1nn(C)cc1C1C2=C(CC(C)(C)CC2=O)OC2=C1C(=O)CC(C)(C)C2,-0.072,-15,-2,·,-0.011,-0.032
SMILES,hDAT+cocaine,PostGolgi ctrl,PostGolgi yeast,PLAP activator,D1 allo mod,Cav32 inh
CCCN(CC(=O)c1cc(C)n(C)c1C)S(=O)(=O)c1cccc(C(F)(F)F)c1,0.3,-7,12,1,-1.9,-4.4*
CCOC(=O)c1c(CN(CC)CC)oc2cc(Br)c(O)cc12,4.1*,11,1,1,2.5,0.095
Cc1ccc[n+](C(C)C(=O)Nc2ccc(C)c([N+](=O)[O-])c2)c1 (stereo not drawn),1.1,3,8,0.8,·,0.21
N=c1oc2c3c4c(cc2cc1C(=O)Nc1ccccc1)CCCN4CCC3,-0.05,10,8,1,·,-11*
COc1cccc(/C=C2/CN(C)CC3=C2OC(N)=C(C#N)C3c2cccc(OC)c2)c1 (stereo not drawn),-0.31,6,9,·,·,-0.68
CN(CC(=O)NCc1ccccc1)S(=O)(=O)c1cnc[nH]1,-0.36,12,-3,1,·,·
CCOC(=O)c1c(N)sc(-c2ccccc2)c1C,0.47,·,·,·,·,-0.92
